Bioassay records as filed in PubChem.
hgDAF12 agonist = agonists of H. glycines DAF-12 nuclear receptor; HEK293 GAL4-hgDAF12 UAS-luciferase reporter, agonist luminescence; normalized to butyrate control; activation, % at 6.8 µM; hit rate 1.8% among 370,000;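 active means activation above a cutoff set at the mean of all screened compounds plus 3 SD, cut at about 10% in these data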
ssDAF-12 act = activators of S. stercoralis DAF-12 nuclear receptor; activation, % at 6.8 µM; AID 652126; HEK293 ssDAF-12/GRIP1 lit1-tk-luc reporter, luminescence; % of 3 µM dafachronic acid response; hit rate 1% among 370,000;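 active means activation above the mean over all tested compounds plus 3 SD, cut at about 0.9% in these data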
DAX1 inh-1 = inhibits human nuclear receptor DAX1 | P51843 | HEK293 Gal4-DAX1 luciferase reporter, luminescence | inhibition, % at 6.75 µM | hit rate 0.99% among 340,000 | AID 504766;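 active means inhibition above the mean over all tested compounds plus 3 SD, cut at about 4.2% in these data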;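 further: inhibition shows as a rise in luminescence from relieved DAX1 repression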
Target sequence (P51843 207-470 limits assumed): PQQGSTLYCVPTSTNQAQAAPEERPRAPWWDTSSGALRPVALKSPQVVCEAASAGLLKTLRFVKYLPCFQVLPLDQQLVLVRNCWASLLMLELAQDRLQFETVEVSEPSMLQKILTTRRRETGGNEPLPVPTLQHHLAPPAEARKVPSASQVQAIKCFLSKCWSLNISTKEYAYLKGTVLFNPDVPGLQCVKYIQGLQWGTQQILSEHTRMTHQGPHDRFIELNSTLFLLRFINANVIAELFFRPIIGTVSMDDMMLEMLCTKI
SMARCA2 act = activators of SMARCA2 function; MG213 cells, MMTV-luciferase reporter, dexamethasone, overnight; activation, % at 9.1 µM; hit rate 1% among 370,000; AID 652017; in the data active means activation above about 7.8%
DAX1 inh-2 = blocks DAX1 repression of SF-1 activated StAR promoter | inhibition, % at 6.8 µM | HEK293T StAR-luciferase reporter, SF-1/DAX-1 repression relief | hit rate 1.1% among 370,000 | AID 652010;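 active means inhibition above the mean over all tested compounds plus 3 SD, cut at about 3.6% in these data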;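 further: higher inhibition means more luminescence from relief of DAX-1 repression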
hcDAF12 agonist = activates DAF-12 receptor from parasite H. contortus | activation, % at 6.8 µM | HEK293 hcDAF-12 lit1-tk-luc reporter, luminescence; 0% DMSO, 100% Δ7-dafachronic acid | hit rate 1.4% among 370,000;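 active means activation above the mean of all tested compounds plus 3 SD, cut at about 5.5% in these data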
SMARCA2 act conf = SMARCA2 activation, confirmation screen; shares compounds with SMARCA2 act; activation, % at 9.1 µM; hit rate 30% among 3,500; MG213 cells, MMTV-luciferase with dexamethasone, luminescence, overnight; MG213 cells expressing E1A, Rb sequestered; DMSO wells 0%, reference activator 100%;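 active means activation above its plate's cutoff, the mean activation of tested wells plus 3 SD, cut at about 7.9% in these data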
GAL4-VP16 Luc = counter-screen for SMARCA2 activators: GAL4-VP16 luciferase reporter activation; shares compounds with SMARCA2 act; HEK293 GAL4-VP16 pG5luc reporter, luciferase luminescence; scaled: DMSO wells 0%, SAHA wells 100%; activation, % at 9.1 µM; hit rate 41% among 3,500;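 active means activation above the solvent-only control well mean plus 3 SD, averaged across control plates, cut at about 5.2% in these data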
Numbers stand for hits; . = inactive; / = no result shown. Only some compounds are listed: those with a hit (about 4.8% of all), similar ones and a draw of the others.

SMILES | hgDAF12 agonist | ssDAF-12 act | DAX1 inh-1 | SMARCA2 act | DAX1 inh-2 | hcDAF12 agonist | SMARCA2 act conf | GAL4-VP16 Luc
CCOc1ccc(-c2nc(-c3cccnc3)no2)cc1 | 12 | . | . | 9.3 | 4.5 | . | . | 13
Cc1ccc(C(=O)CNc2ccc(Cl)cc2)cc1 | . | . | . | 13 | . | . | 12 | .
CCCCCC(=O)NC1CCCCN(Cc2ccc(C)cc2)C1=O (configuration not stated) | . | . | / | . | . | . | / | /
Cc1ccc(C)c(Nc2nc(-c3cccnc3)cs2)c1 | . | . | . | . | . | . | / | /
C=CCNC(=O)N1CCC(c2nc3ccc(Cl)cc3[nH]2)CC1 | . | . | / | 9.7 | . | . | . | .
O=C(/C=C1\SC(=O)NC1=O)Nc1ccc(F)cc1 | . | . | . | 8.4 | . | . | . | .
CCN(CC)c1ccc(NC(=O)Nc2ccc(C(C)=O)cc2)cc1 | . | . | . | . | . | . | / | /
O=C(/C=C/c1ccccc1)NC(=O)c1ccccc1O | 12 | . | . | 9.6 | . | . | 11 | 6.4
COc1ccc(NC(=O)CSc2c3c(nc4cc(Cl)ccc24)CCCC3)cc1OC | . | . | . | 9.4 | . | . | . | .
CCCN(CCC)CCCNC(=S)Nc1ccc2nc(N3CCN(CC)CC3)cc(C)c2c1 | . | . | . | 9.4 | . | . | . | .
N#CC(Cc1cccs1)c1nc2ccccc2[nH]1 (configuration not stated) | . | . | . | 8.6 | . | . | . | .
O=C(OC1CC2CCC(C1)[N+]21CCCC1)C(O)(c1ccccc1)c1ccccc1 (configuration not stated) | . | . | / | . | . | . | / | /
COc1cc2c(cc1OC)-c1cc(Nc3ccc(C)cc3)nc(=O)n1CC2 | . | . | . | 9.9 | . | . | 9.2 | .
O=C(c1ccccc1)c1ccc(OCCCCN2CCCCC2)cc1 | . | . | . | . | . | . | / | /
CC1(NC(=O)Nc2ccccc2)CCS(=O)(=O)C1 (configuration not stated) | . | . | / | . | . | . | / | /
O=C(CN1CCN(c2nc(-c3ccccc3)cs2)CC1)NNC(=O)c1ccc(Br)cc1 | . | . | . | . | . | . | / | /
CC(C)=CC([C@]12C[C@H](CO)N[C@@H]1Nc1ccccc12)S(=O)(=O)c1ccccc1 (some centres not stated) | . | . | / | / | / | . | / | /
COP(=O)(O)C(C)NC(=O)OCc1ccccc1 (configuration not stated) | . | . | / | . | . | . | / | /
CCN(CC)C(=O)CC[C@H]1CC[C@]2(CCCN(Cc3ccccn3)C2)O1 | . | . | / | . | . | . | / | /
COc1ccccc1C(=O)Nc1ccc2c(c1)nc1n2CCSC1 | . | . | . | 8.9 | . | . | 15 | 5.6
O=C(c1ccc(-c2cc(Cl)ccc2Cl)o1)N1CCOCC1 | . | . | . | 8.8 | . | . | . | .
COCCN1CCN(C(=O)c2cc(COc3ccc(Cl)cc3OC)on2)CC1 | . | . | . | 8.3 | 4.3 | . | 14 | 9.7
CCN1CCCC1CNC(=O)C(=O)Nc1ccccc1 (configuration not stated) | . | . | . | 11 | . | . | . | 6.1
COc1cccc2[nH]c(C(=O)NCCCN3CCCC3=O)cc12 | . | . | . | . | . | . | / | /
CCOC(=O)N1CCN(C(=O)Nc2ccccc2Cl)CC1 | . | . | . | 9.0 | . | . | . | .
SMILES | hgDAF12 agonist | ssDAF-12 act | DAX1 inh-1 | SMARCA2 act | DAX1 inh-2 | hcDAF12 agonist | SMARCA2 act conf | GAL4-VP16 Luc
CCc1cc(=O)oc2cc(OCC(=O)NCCCN3CCOCC3)c(Cl)cc12 | . | . | . | 8.4 | . | . | . | .
COc1ccccc1Nc1nc(-c2cccc([N+](=O)[O-])c2)cs1 | . | . | . | . | . | . | / | /
CC(C)CNC(=O)c1c(N)n(/N=C/c2ccccn2)c2nc3ccccc3nc12 | . | . | . | 8.5 | . | . | . | .
COC(=O)c1c(NC(=O)COc2ccc(Cl)cc2)sc2c1CC(C)(C)NC2(C)C | . | . | . | . | . | . | / | /
O=C(NCCC1=CCCCC1)C1CCCN(S(=O)(=O)c2cccc3cccnc23)C1 (configuration not stated) | . | . | . | 10.4 | . | . | . | .
O=c1ccc(Cc2ccccn2)n[nH]1 | . | . | . | 9.5 | . | . | . | .
CNC(=O)[C@@H]1CC=C[C@@H]2CCN(c3ccccc3)C(=O)[C@@H]21 | . | . | / | / | / | . | / | /
COc1ccccc1NC(=S)NC(=O)/C=C/c1ccco1 | . | . | . | . | . | . | / | /
C/C(=N\Nc1ccc(Cl)c(C(=O)O)c1)c1ccccn1 | . | . | . | 13 | . | . | . | .
CC1CCCCC12NC(=O)N(CC(=O)NCc1cccs1)C2=O (configuration not stated) | . | . | . | . | . | . | / | /
COc1cc(C=NNc2ccccc2)ccc1OC(=O)c1ccccc1 | . | . | . | . | . | . | / | /
O=C(NC(=S)Nc1ncccn1)c1ccc(F)cc1 | . | . | . | . | . | . | / | /
CSc1nc(Cl)cc(Nc2ccccc2N)n1 | . | . | . | . | . | . | / | /
Fc1ccc(C2=Nn3c(nnc3C3CCCCC3)SC2)cc1 | . | . | / | . | . | . | / | /
COc1ccc(-c2cc(NC(=O)Cc3c[nH]c4ccccc34)ccc2Nc2cccnc2)cc1F | . | . | / | . | . | . | / | /
Cc1ccc(Nc2nc3ccccc3[nH]2)nc1 | . | . | . | 8.7 | . | . | . | 19
Cc1ocnc1C(=O)Nc1ccc(Cl)cc1 | . | . | . | 9.3 | . | . | . | .
Cc1cc(C)c2[nH]c(C(=O)Nc3ccc4c(c3)OCO4)cc2c1 | . | . | . | 8.0 | . | . | . | .
CCN(CC)CCCNc1nc2ccccc2c2nc(-c3ccncc3)nn12 | . | . | . | 23 | . | . | 35 | .
O=S1(=O)CC2c3ccc(F)cc3CN2CN1Cc1ccc(F)cc1 (configuration not stated) | . | . | / | . | . | . | / | /
COc1cccc2cc(-c3nc(-c4cccs4)cs3)c(=O)oc12 | . | . | . | 8.6 | . | . | . | 11
O=C(N/N=C/c1ccccn1)c1ccc(Cl)cc1 | . | . | . | 13.3 | . | . | . | 20.8
